Where a name gives a salt, the structure may show the parent alone. ± gives the standard deviation of the averaged measurements.

The test system of the first test is iBMDM (immortalised mouse bone-marrow-derived macrophages), LPS-stimulated. Kind of test: mitochondrial superoxide (MitoSOX fluorescence) fold increase over unstimulated control; higher = more LPS-induced mitochondrial ROS (less inhibition). As to conditions: inhibitor concentration: 500 nM; LPS: 100 ng/ml; time after LPS: 2 h. Summed up: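 Immortalised mouse bone-marrow-derived macrophages in black 96-well plates were kept in phenol-red-free 1% FCS/DMEM for 20 h, pretreated 30 min with kinase inhibitors (500 nM), loaded with 1 μM MitoSox for 10 min and then given LPS (100 ng/ml). Fluorescence at excitation/emission 510/580 nm was read on a ClarioStar plate reader every 60 min for 4 h, with wells in triplicate. Mitochondrial superoxide is given as fold induction over untreated macrophages, averaged across replicates.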
Compound `Oc1ccc2ccccc2c1SSc1c(O)ccc2ccccc12` displayed a mitochondrial superoxide of 1.22 ± 0.04.
Same read-out and setting: in the case of `CNC(=O)Nc1ccc(-c2nc(N3CC4CCC(C3)O4)c3cnn(C4CCC5(CC4)OCCO5)c3n2)cc1` it was 1.45 ± 0.028; in that of `Cc1cc(Nc2ncc(Cl)c(Nc3ccccc3S(=O)(=O)C(C)C)n2)c(OC(C)C)cc1C1CCNCC1`, 1.32 ± 0.033; in that of `CC1(C)CNc2cc(NC(=O)c3cccnc3NCc3ccncc3)ccc21` [Motesanib Diphosphate (AMG-706)], 1.63 ± 0.12.
Same read-out and setting: the value for `C=CC(=O)Nc1ccc2ncnc(Nc3cccc(Br)c3)c2c1` was 1.29 ± 0.027; that for `C=CC(=O)Nc1cccc(Oc2nc(Nc3ccc(N4CCN(C)CC4)cc3OC)ncc2Cl)c1` was 1.53 ± 0.052; that for `Oc1cc(O)cc(/C=C/c2ccc(O)c(O)c2)c1` [Piceatannol] was 1.15 ± 0.013.
As to `Cc1nc(N)sc1-c1ccnc(Nc2ccc(N3CCOCC3)cc2)n1`, the mitochondrial superoxide turned out to be 1.55 ± 0.023.
Compound `CC(=O)Nc1nc(C)c(-c2ccc(Cl)c(S(=O)(=O)NCCO)c2)s1` displayed a mitochondrial superoxide of 1.15 ± 0.03.
Same read-out and setting: in the case of `O=C(c1ccc(/C=C/c2n[nH]c3ccccc23)cc1)N1CCNCC1` it was 1.19 ± 0.067.
Same read-out and setting: in the case of `Cn1cc(C2=C(c3ccc(Cl)cc3Cl)C(=O)NC2=O)c2ccccc21` it was 1.56 ± 0.22; in that of `CC1=C(C(=O)Nc2cc3cn[nH]c3cc2F)C(c2ccc(C(F)(F)F)cc2)CC(=O)N1` (stereo not given), 1.26 ± 0.033.
`O=C(NOC[C@H](O)CO)c1ccc(F)c(F)c1Nc1ccc(I)cc1F` showed a mitochondrial superoxide of 1.64 ± 0.044.
The same measure, in the same setting: in the case of `C=CC(=O)Nc1cccc(Oc2nc(Nc3ccc(N4CCN(C)CC4)cc3)ncc2Cl)c1` it was 1.71 ± 0.056.
Still for that read-out and setting: the value for `CNC(=O)c1ccc(C)c(-n2c(C)cc(OCc3ccc(F)cc3F)c(Br)c2=O)c1` was 1.48 ± 0.059; that for `CC(C)n1nc(-c2ccc3oc(N)nc3c2)c2c(N)ncnc21` was 1.57 ± 0.055; that for `CC[C@@H]1C(=O)N(C)c2cnc(Nc3ccc(C(=O)NC4CCN(C)CC4)cc3OC)nc2N1C1CCCC1` was 1.19 ± 0.038.
In the case of `COc1cc2ncnc(Nc3ccc(F)c(Cl)c3)c2cc1NC(=O)/C=C/CN1CCCCC1`, the mitochondrial superoxide turned out to be 1.48 ± 0.045.
Compound `CCN1CCN(Cc2ccc(-c3cc4c(N[C@H](C)c5ccccc5)ncnc4[nH]3)cc2)CC1` had a mitochondrial superoxide of 1.11 ± 0.04.
Still for that read-out and setting: the value for `CN(C)c1ccc(-c2nc3ncc(Cl)c(N4CCN(CC(=O)Nc5nccs5)CC4)c3[nH]2)cc1` was 1.278 ± 0.0079; that for `O=C(Cc1ccc(-c2ccc(OCCN3CCOCC3)cc2)cn1)NCc1ccccc1` was 1.4 ± 0.1; that for `CC(C)(C)NS(=O)(=O)c1cncc(-c2cc(F)c3nc(N)nn3c2)c1` was 1.18 ± 0.038.
On the same count and under the same terms, in the case of `COc1cc2ncnc(Nc3ccc(F)c(Cl)c3)c2cc1OCCCN1CCOCC1` [Gefitinib (ZD1839)] it was 1.71 ± 0.044.

Staying with this test, now noted: inhibitor concentration: 500 nM; LPS: 100 ng/ml; time after LPS: 4 h.
In turn, `Cc1ccccc1-n1c(Cn2nc(-c3cccc(O)c3)c3c(N)ncnc32)nc2cccc(C)c2c1=O` registered a mitochondrial superoxide of 1.42 ± 0.034.
Same read-out and setting: the value for `COc1cc(OC)c(/C=C/S(=O)(=O)Cc2ccc(OC)c(NCC(=O)O)c2)c(OC)c1` was 1.23 ± 0.086; that for `Cc1cnc(NC(=O)Nc2cc(Br)c(C)cc2OC[C@@H]2CNCCO2)cn1` was 1.55 ± 0.052; that for `Cc1ccc(NC(=O)c2ccc(CN3CCN(C)CC3)cc2)cc1Nc1nccc(-c2cccnc2)n1` [Imatinib Mesylate (STI571)] was 1.72 ± 0.03.
On the same count and under the same terms, in the case of `Cc1cn(-c2cc(NC(=O)c3ccc(C)c(Nc4nccc(-c5cccnc5)n4)c3)cc(C(F)(F)F)c2)cn1` [Nilotinib (AMN-107)] it was 1.65 ± 0.1; in that of `FC(F)(F)c1ccc(/C=C/c2nc(COc3ccc(CCCCn4ccnn4)cc3)co2)cc1` [Mubritinib (TAK 165)], 1.296 ± 0.0099; in that of `CC(C)c1cnn2c(NCc3ccccc3)cc(NCCCCCCN)nc12`, 1.47 ± 0.059.
Same read-out and setting: in the case of `CCC[C@H](NC(=O)/C(C#N)=C/c1cccc(Br)n1)c1ccccc1` [Degrasyn (WP1130)] it was 1.48 ± 0.038; in that of `Cc1cc(Nc2nc(N[C@@H](C)c3ccc(F)cc3)c(C#N)cc2F)n[nH]1`, 1.31 ± 0.085; in that of `Nc1nc(N)c2nc(-c3cccc(O)c3)cnc2n1`, 1.09 ± 0.046.
In turn, `CS(=O)(=O)c1ccc(-c2cnc(N)c(C(=O)Nc3ccccc3)n2)cc1` yielded a mitochondrial superoxide of 1.6 ± 0.078.
Still for that read-out and setting: in the case of `O=c1cc(N2CCOCC2)oc2c1ccc1ccccc12` it was 1.17 ± 0.062.
As for `Cc1cc(Nc2ncnc3ccc(-c4ccc(CNCCS(C)(=O)=O)o4)cc23)ccc1Oc1ccn2ncnc2c1` [HER2-Inhibitor-1], the mitochondrial superoxide is 1.57 ± 0.063.
Still for that read-out and setting: in the case of `O=C1NC(=O)C(c2ccccc2[N+](=O)[O-])=C1Nc1ccc(O)c(Cl)c1` it was 1.63 ± 0.063.
Same read-out and setting: the value for `Oc1ccc2ccccc2c1SSc1c(O)ccc2ccccc12` was 1.32 ± 0.015; that for `CNC(=O)Nc1ccc(-c2nc(N3CC4CCC(C3)O4)c3cnn(C4CCC5(CC4)OCCO5)c3n2)cc1` was 1.58 ± 0.024.
Compound `Cc1cc(Nc2ncc(Cl)c(Nc3ccccc3S(=O)(=O)C(C)C)n2)c(OC(C)C)cc1C1CCNCC1` displayed a mitochondrial superoxide of 1.39 ± 0.024.
Consider `CC1(C)CNc2cc(NC(=O)c3cccnc3NCc3ccncc3)ccc21` [Motesanib Diphosphate (AMG-706)], for which the mitochondrial superoxide was 1.71 ± 0.053.
`C=CC(=O)Nc1ccc2ncnc(Nc3cccc(Br)c3)c2c1` showed a mitochondrial superoxide of 1.3 ± 0.061.
Same read-out and setting: in the case of `C=CC(=O)Nc1cccc(Oc2nc(Nc3ccc(N4CCN(C)CC4)cc3OC)ncc2Cl)c1` it was 1.68 ± 0.041; in that of `Oc1cc(O)cc(/C=C/c2ccc(O)c(O)c2)c1` [Piceatannol], 1.23 ± 0.041.
On the same count and under the same terms, the value for `Cc1nc(N)sc1-c1ccnc(Nc2ccc(N3CCOCC3)cc2)n1` was 1.7 ± 0.02; that for `CC(=O)Nc1nc(C)c(-c2ccc(Cl)c(S(=O)(=O)NCCO)c2)s1` was 1.23 ± 0.048; that for `O=C(c1ccc(/C=C/c2n[nH]c3ccccc23)cc1)N1CCNCC1` was 1.33 ± 0.035.
Turning to `Cn1cc(C2=C(c3ccc(Cl)cc3Cl)C(=O)NC2=O)c2ccccc21`, the mitochondrial superoxide was 1.68 ± 0.29.
On the same count and under the same terms, in the case of `CC1=C(C(=O)Nc2cc3cn[nH]c3cc2F)C(c2ccc(C(F)(F)F)cc2)CC(=O)N1` (stereo not given) it was 1.35 ± 0.057; in that of `O=C(NOC[C@H](O)CO)c1ccc(F)c(F)c1Nc1ccc(I)cc1F`, 1.71 ± 0.083; in that of `C=CC(=O)Nc1cccc(Oc2nc(Nc3ccc(N4CCN(C)CC4)cc3)ncc2Cl)c1`, 1.8 ± 0.14.
Same read-out and setting: the value for `CNC(=O)c1ccc(C)c(-n2c(C)cc(OCc3ccc(F)cc3F)c(Br)c2=O)c1` was 1.6 ± 0.016; that for `CC(C)n1nc(-c2ccc3oc(N)nc3c2)c2c(N)ncnc21` was 1.78 ± 0.051.
In turn, `CC[C@@H]1C(=O)N(C)c2cnc(Nc3ccc(C(=O)NC4CCN(C)CC4)cc3OC)nc2N1C1CCCC1` gave a mitochondrial superoxide of 1.39 ± 0.028.
Turning to `COc1cc2ncnc(Nc3ccc(F)c(Cl)c3)c2cc1NC(=O)/C=C/CN1CCCCC1`, the mitochondrial superoxide stood at 1.57 ± 0.069.
On the same count and under the same terms, the value for `CCN1CCN(Cc2ccc(-c3cc4c(N[C@H](C)c5ccccc5)ncnc4[nH]3)cc2)CC1` was 1.25 ± 0.081.
Same read-out and setting: in the case of `CN(C)c1ccc(-c2nc3ncc(Cl)c(N4CCN(CC(=O)Nc5nccs5)CC4)c3[nH]2)cc1` it was 1.35 ± 0.039; in that of `O=C(Cc1ccc(-c2ccc(OCCN3CCOCC3)cc2)cn1)NCc1ccccc1`, 1.61 ± 0.11.
On the same count and under the same terms, the value for `CC(C)(C)NS(=O)(=O)c1cncc(-c2cc(F)c3nc(N)nn3c2)c1` was 1.31 ± 0.064; that for `COc1cc2ncnc(Nc3ccc(F)c(Cl)c3)c2cc1OCCCN1CCOCC1` [Gefitinib (ZD1839)] was 1.77 ± 0.025.

Values taken from the supplement of paper PMC7393113.
